The target in test [1] is Cytochrome P450 3A4 (Homo sapiens) (UniProt P08684). In words: qHTS Assay for Inhibitors and Substrates of Cytochrome P450 3A4 (AID 884). Also: nearly all actives have a fitted effect of over 50% in size. Also: potency is read from the fitted curve at half-maximal effect. The settings on record: recombinant CYP3A4, Luciferin-PPXE luminescence; series mostly up to 57.1 µM. In short, it runs like this:
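20 nM human CYP3A4 with 25 uM Luciferin-PPXE (at KM) in 200 mM KPO4, preincubated 10 min with compound; NADPH regeneration started a 60 min RT reaction. Luciferin detected by luminescence, normalized to 57 uM ketoconazole as full inhibition.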
For orientation: qHTS replaces the single test concentration by a dilution series.

Test [2] can be described thus: Confirmatory qHTS to identify inhibitors of SARS-CoV-2 cell entry (AID 1645844; calls by dose curve; also: potency is read from the fitted curve at half-maximal effect; nearly all actives have a fitted effect of over 45% in size). The settings on record: SARS-CoV-2 pseudotyped particle cell entry, luciferase; series mostly up to 57.2 µM. In short, it runs like this: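 HEK293-ACE2 cells (Expi293F stably expressing human ACE2) were pretreated with compounds for 1 hr at 37C, then infected with MLV-based particles carrying Wuhan-Hu-1 spike (C-terminal 19-aa truncation). Luciferase luminescence read after 48 hr; normalized to spike PP (100%) and bald PP (0%).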

The nature of test [3]: Primary qHTS for inhibitors of MERS-S pseudo-typed particle cell entry (AID 1479149; calls by dose curve; also: nearly all actives have a fitted effect of over 60% in size). The settings on record: MERS-S pseudotyped particle entry, luciferase; series mostly up to 57.1 µM.
The target in test [4] is Cytochrome P450 1A2 (Homo sapiens) (UniProt P05177). In words: p450-cyp1a2 (AID 410; calls by dose curve; also: potency is read from the fitted curve at half-maximal effect). As to conditions: recombinant CYP1A2, luciferin-ME demethylation, luminescence; series mostly up to 25.6 µM. In short, it runs like this: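 Human CYP1A2 (20nM) demethylated Luciferin-ME at its Km (100uM) in 100mM KPO4. After 10 min compound preincubation, NADPH regeneration ran the reaction 60 min at room temperature. Luciferin was read by luminescence, normalized to 57 uM furafylline.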

Test [5] can be described thus: qHTS Assay for Identification of Small Molecule Agonists for Thrombopoietin (TPO) Signaling Pathway (AID 917). Also: % is scaled to controls: 0 for no effect and ±100 for the full control effect. The settings on record: TPO signaling pathway reporter cells, agonist qHTS; series mostly up to 38.5 µM. In short, it runs like this:
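Reporter: GpIIb promoter–luciferase in murine Ba/F3 expressing human TPO receptor. Pre-starved of IL-3 overnight; compounds with 26 pM TPO, 24 hrs, 37 C/5% CO2; luminescence read.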

For test [6], the target named is Muscarinic acetylcholine receptor M1 (Rattus norvegicus) (UniProt P08482). As to the kind of experiment: qHTS Assay for Antagonists of Acetylcholine Muscarinic M1 Receptor: Kinetic Measurement of Intracellular Calcium Response (AID 943). Also: nearly all actives have a fitted effect of over 75% in size. Also: potency is read from the fitted curve at half-maximal effect. As to conditions: M1-expressing cells, kinetic intracellular calcium fluorescence; series mostly up to 35.3 µM. In short, it runs like this:
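CHO cells stably expressing rat M1 were loaded with no-wash Fluo-4 dye for 1 h at 37C, pre-incubated 10 min with compound, then challenged with EC80 carbachol (100 nM final); kinetic calcium read 4 min, peak/basal ratio.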

Test [7] shares this target. As to the kind of experiment: qHTS Assay for Antagonists of Acetylcholine Muscarinic M1 Receptor: Measurement of IP-One Response (AID 944). Also: nearly all actives have a fitted effect of over 75% in size. Also: potency is read from the fitted curve at half-maximal effect. As to conditions: CHO-M1 cells, IP-One HTRF, antagonist mode; series mostly up to 46.1 µM. In short, it runs like this:
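CHO cells expressing rat M1 receptor, recovered overnight, were pre-incubated 10 min with compound, then stimulated 30 min with carbachol at EC80 (200 nM) in LiCl-containing buffer, pH 7.4. IP1 accumulation was read by HTRF (620/665 nm).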

The nature of test [8]: S16 Schwann cell PMP22 intronic element beta-lactamase assay (AID 624044; calls by dose curve;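 also: 0% = DMSO and -100% = potassium clavulanate positive control; nearly all actives have a fitted effect of over 15% in size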). As to conditions: S16 rat Schwann cells, PMP22 element beta-lactamase FRET, 24 h; ratio activity, negative = inhibition: at 38.3 µM (top of the series) unless noted. In short, it runs like this:
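Rat S16 Schwann cells with beta-Lac driven by a PMP22 intronic element, compound-treated 24 h at 37 °C. LiveBLAzer FRET B/G read: 460 nm normalized to potassium clavulanate vs DMSO; 535 nm FRET as viability; concentration-effect curves classified.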

The test system of another test is 3D7. As to the kind of experiment: qHTS profiling for inhibitors of Plasmodium falciparum proliferation (AID 504749). Also: nearly all actives have a fitted effect of over 60% in size. Also: potency is read from the fitted curve at half-maximal effect.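 As to activity, negative = inhibition: 0% = DMSO vehicle and full inhibition = artemisinin control.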 The settings on record: P. falciparum in erythrocytes, SYBR Green DNA, 72 h; series mostly up to 28.7 µM. In short, it runs like this: (§1)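 P. falciparum-infected erythrocytes (0.3% parasitemia, 2.5% hematocrit final) were exposed to compounds for 72 h at 37 C in 5% CO2, then lysed with SYBR Green buffer overnight at room temperature; parasite DNA fluorescence was normalized to artemisinin and DMSO controls.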

A further test relates to CP211. The description is as above. The settings on record: P. falciparum in erythrocytes, SYBR Green DNA, 72 h; series mostly up to 28.7 µM. In short, it runs like this: as §1
The next test concerns CP247. The test is described as above. The settings on record: P. falciparum in erythrocytes, SYBR Green DNA, 72 h; series mostly up to 28.7 µM. In short, it runs like this:
as §1

A further test concerns CP256. Described as above. The settings on record: P. falciparum in erythrocytes, SYBR Green DNA, 72 h; series mostly up to 28.7 µM. In short, it runs like this: as §1
Another test relates to CP268. The description is as above. As to conditions: P. falciparum in erythrocytes, SYBR Green DNA, 72 h; series mostly up to 28.7 µM. In short, it runs like this:
as §1

For another test, the system named is Dd2. Described as above. The settings on record: P. falciparum in erythrocytes, SYBR Green DNA, 72 h; series mostly up to 28.7 µM. In short, it runs like this: as §1
The subject of a further test is ECU. The test is described as above. The settings on record: P. falciparum in erythrocytes, SYBR Green DNA, 72 h; series mostly up to 28.7 µM. In short, it runs like this:
as §1

The next test deals with FAB9. The description is as above. As to conditions: P. falciparum in erythrocytes, SYBR Green DNA, 72 h; series mostly up to 28.7 µM. In short, it runs like this: as §1
The test system of another test is PC15. The test is described as above. As to conditions: P. falciparum in erythrocytes, SYBR Green DNA, 72 h; series mostly up to 28.7 µM. In short, it runs like this:
as §1

A further test relates to PC49. The test is described as above. As to conditions: P. falciparum in erythrocytes, SYBR Green DNA, 72 h; series mostly up to 28.7 µM. In short, it runs like this: as §1
The next test deals with W2. The test is described as above. The settings on record: P. falciparum in erythrocytes, SYBR Green DNA, 72 h; series mostly up to 12.8 µM. In short, it runs like this:
as §1

Test [9] is described as follows: Nrf2 qHTS screen for inhibitors: Validation (AID 493153; active = well fitted inhibition curve with a large enough effect in the main read-out, with a control signal flat, not every such curve was filed as active). As to conditions: A549 ARE-Fluc reporter, 18-24 h; viability change: measured here: cytotoxicity max response; luciferase luminescence, at 46.1 µM (top of the series). In short, it runs like this:
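A549 cells carrying an ARE-driven firefly luciferase reporter, in 5% FBS OPTI-MEM, were treated with compounds in concentration-response for 18-24 h at 37°C. Viability was read by CellTiter-Fluor fluorescence, then Nrf2 activity by luciferase luminescence.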

Inconclusive results are not listed. Calls of active or inactive are those of the source. Unless noted, calls follow the shape of the dose curve; as a rule, active = well fitted curve in the direction sought with a large enough effect; inconclusive = small, poorly fitted or top-dose-only effect, or another doubt; inactive = no such curve, though single readings can be large; an effect the other way counts as inactive or inconclusive.

Muscarinic acetylcholine receptor M1 (Rattus norvegicus), sequence (P08482 whole entry, looked up): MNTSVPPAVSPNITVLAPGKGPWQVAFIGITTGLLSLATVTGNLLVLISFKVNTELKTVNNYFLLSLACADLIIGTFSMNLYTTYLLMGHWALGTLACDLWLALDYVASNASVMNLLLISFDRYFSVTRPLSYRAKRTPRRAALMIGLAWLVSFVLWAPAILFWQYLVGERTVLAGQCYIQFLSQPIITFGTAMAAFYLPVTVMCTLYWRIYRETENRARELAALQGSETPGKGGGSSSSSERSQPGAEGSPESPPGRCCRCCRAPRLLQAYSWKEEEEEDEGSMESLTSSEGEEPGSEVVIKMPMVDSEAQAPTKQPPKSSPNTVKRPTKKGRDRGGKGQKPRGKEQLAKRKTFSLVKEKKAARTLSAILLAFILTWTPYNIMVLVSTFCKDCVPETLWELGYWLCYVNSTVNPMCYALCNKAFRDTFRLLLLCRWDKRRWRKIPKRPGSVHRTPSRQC
Cytochrome P450 3A4 (Homo sapiens), sequence (P08684 whole entry, looked up): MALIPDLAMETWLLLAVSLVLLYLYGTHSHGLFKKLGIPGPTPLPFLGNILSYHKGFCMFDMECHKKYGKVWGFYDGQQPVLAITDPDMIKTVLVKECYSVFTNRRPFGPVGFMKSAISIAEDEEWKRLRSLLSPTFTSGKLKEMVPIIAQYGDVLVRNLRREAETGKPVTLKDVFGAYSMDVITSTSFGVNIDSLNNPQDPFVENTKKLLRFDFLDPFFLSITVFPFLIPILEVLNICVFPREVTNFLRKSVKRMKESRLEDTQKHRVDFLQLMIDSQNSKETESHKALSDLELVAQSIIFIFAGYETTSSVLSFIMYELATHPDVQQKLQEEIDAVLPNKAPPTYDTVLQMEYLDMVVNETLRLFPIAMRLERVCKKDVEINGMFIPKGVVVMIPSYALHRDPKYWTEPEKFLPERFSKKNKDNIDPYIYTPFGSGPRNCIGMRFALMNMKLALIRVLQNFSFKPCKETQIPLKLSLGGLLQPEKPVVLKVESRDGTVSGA
Cytochrome P450 1A2 (Homo sapiens), sequence (P05177 whole entry, looked up): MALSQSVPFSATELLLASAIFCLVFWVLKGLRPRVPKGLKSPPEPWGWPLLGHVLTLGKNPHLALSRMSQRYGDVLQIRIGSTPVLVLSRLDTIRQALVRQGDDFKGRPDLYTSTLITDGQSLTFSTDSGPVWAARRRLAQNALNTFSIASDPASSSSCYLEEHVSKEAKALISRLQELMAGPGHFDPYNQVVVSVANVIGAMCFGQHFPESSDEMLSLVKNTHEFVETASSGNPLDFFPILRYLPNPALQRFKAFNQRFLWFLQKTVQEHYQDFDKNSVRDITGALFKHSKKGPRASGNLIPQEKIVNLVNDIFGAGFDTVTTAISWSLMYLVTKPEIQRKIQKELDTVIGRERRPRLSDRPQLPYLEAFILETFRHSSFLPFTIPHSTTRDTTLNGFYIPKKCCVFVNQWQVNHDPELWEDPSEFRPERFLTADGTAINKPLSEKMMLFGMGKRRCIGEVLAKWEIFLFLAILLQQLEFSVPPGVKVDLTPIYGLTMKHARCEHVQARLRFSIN

`CCC1/C=C/C=CCC(C)C(O)[C@@](C)(O)C(=O)C(C)C(O)C(C)C(=O)C(C)C(O)C(C)C=CC(=O)O[C@H]2C(C)C(CC1)O[C@]1(CCC(C)C(CC(C)O)O1)C2C` (stereo partly specified): the Potency in test [1] is 7.94 µM (active).

As for `CC(C)[C@]12O[C@H]1[C@@H]1O[C@@]13[C@@]1(C)CCC4=C(COC4=O)[C@@H]1C[C@@H]1O[C@@]13C2=O`, the Potency in test [2] is 0.271 µM (active).

Consider `CC(C)(O)/C=C\C(=O)[C@](C)(O)[C@H]1[C@H](O)C[C@]2(C)[C@@H]3CC=C4[C@@H](C=C(O)C(=O)C4(C)C)[C@]3(C)C(=O)C[C@@]12C`, for which the Potency in test [1] is 0.398 µM (active).

With `C/C=C(\C)C(=O)N[C@@H](c1ccccc1)[C@@H](O)C(=O)O[C@H]1C[C@@]2(O)[C@@H](OC(=O)c3ccccc3)[C@@H]3[C@]4(OC(C)=O)CO[C@@H]4C[C@H](O)[C@@]3(C)C(=O)[C@H](OC(C)=O)C(=C1C)C2(C)C`, in [2], the Potency was 0.0043 µM (active).

On to `CO[C@H]1CCC(O[C@H]2C[C@H]([C@]3(C)CC[C@]4(C[C@H](O)[C@@H](C)[C@@H]([C@@H](C)/C=C(\C)C(=O)[C@H](C)C[C@H](C)C(=O)O)O4)O3)O[C@]3(O[C@@H]([C@H]4O[C@@](O)(CO)[C@H](C)C[C@@H]4C)C[C@@H]3C)[C@@H]2C)O[C@@H]1C` (stereo partly specified), for which, in test [2], the Potency was 0.681 µM (active).

Regarding `C=C(C)[C@@H]1CCC(C)=C[C@H]1c1c(O)cc(CCCCC)cc1O`, the Potency entry in test [3] is “inactive”.

Take `Cc1c(N)nc([C@H](CC(N)=O)NC[C@@H](N)C(N)=O)nc1C(=O)N[C@H](C(=O)N[C@@H](C)[C@H](O)[C@@H](C)C(=O)N[C@@H](C(=O)NCCc1nc(-c2nc(C(=O)NCCC[S+](C)C)cs2)cs1)[C@@H](C)O)C(O[C@H]1O[C@H](CO)[C@H](O)[C@@H](O)[C@H]1O[C@H]1O[C@H](CO)[C@@H](O)[C@H](OC(N)=O)[C@@H]1O)c1cnc[nH]1` (stereo partly specified): in test [2], the Potency was 0.0341 µM (active).

For the compound `COc1cc(C=C(C#N)C#N)cc(O)c1O`, the Potency in test [4] was 12.6 µM (active). Moreover, in test [5], the outcome was inactive. Moreover, in test [6], the Potency entry was “inactive”.

Turning to `CC[C@@H](CO)NC(=O)[C@H]1C=C2c3cccc4c3c(cn4C)C[C@H]2N(C)C1`, in test [4], the Potency is 15.8 µM (active).

Regarding `C[N+]1(C)C2CC(OC(=O)C(CO)c3ccccc3)CC1C1OC12` (stereo unspecified), in test [1], the Potency result is “inactive”.

As for `NCC#Cc1ccccc1`, the Potency in [4] was 3.16 µM (active). The Potency result in [7] was “inactive”.

Turning to `Oc1ccc2c3c1O[C@H]1[C@@H](O)CC[C@@]4(O)C(C2)N(CC2CCC2)CCC314` (stereo partly specified), the Potency entry (in [8]; in the test with 3D7; in the test on CP211; in the test with CP247; with CP256; in the test on CP268) was “inactive” in each case. Besides, the Potency entry in the test on Dd2, in the test with ECU, in the test on FAB9, in the test with PC15, in the test with PC49 and with W2 was “inactive” in each case.

`CCCN(CCC)C(=O)Cc1c(-c2ccc(Cl)cc2)nc2c(Cl)cc(Cl)cn12`: the Potency result in test [4], in test [6] and in test [7] was “inactive” in each case. For the same compound, in test [5], the compound was called inactive.

With `CCCC[N+]1(C)C2CC(OC(=O)C(CO)c3ccccc3)CC1C1OC12` (stereo unspecified), the Potency entry (in test [8]; in the test with 3D7; in the test with CP211; in the test with CP247; in the test on CP256; in the test on CP268) was “inactive” throughout. Also, the Potency result in the test on Dd2, in the test on ECU, in the test on FAB9, in the test on PC15, in the test on PC49 and in the test on W2 was “inactive” throughout.

As to `CCCCN1C2CCC1CC(OC(c1ccc(F)cc1)c1ccc(F)cc1)C2` (stereo unspecified), the Potency result in test [1] was “inactive”. For the same compound, the Potency in [6] is 0.398 µM (active); in test [7], 2.24 µM (active).

`OCc1cc(C(O)CNCCCCCCOCCOCc2c(Cl)cccc2Cl)ccc1O` (stereo unspecified): the Potency result in test [3] was “inactive”.

Take `CC12CCC3C(CCC4=C(O)C(=O)CCC43C)C1CCC2=O` (stereo unspecified): in [9], the compound was called inactive and the viability change is 0.774%.

Consider `CC(C)OC(=O)CCC/C=C\C[C@@H]1[C@@H](CC[C@@H](O)CCc2ccccc2)[C@H](O)C[C@@H]1O`, for which the outcome in test [3] is “inactive [at 11.4 µM]”.

`COCC(=O)Nc1cc(Sc2ccccc2)ccc1N=C(NC(=O)OC)NC(=O)OC`: the Potency result in test [3] was “inactive”.

Turning to `C[C@H]1OC[C@@H](C[N+](C)(C)C)O1`, the result in test [5] was inactive. In addition, the Potency entry in test [6] and in [7] was “inactive” each time.

As to `C[C@H]1C2Cc3ccc(O)cc3[C@]1(C)CCN2CC1CC1`, in test [9], the compound was called inactive and the viability change was -0.82%.

As for `NNCc1cccc(O)c1`, the result in test [5] was inactive.

For the compound `CCN(CC)C(=O)N[C@@H]1C[C@@H]2c3cccc4[nH]cc(c34)C[C@H]2N(C)C1`, the Potency result (in [8]; in the test on 3D7; in the test with CP247; in the test on CP268; with ECU; in the test with FAB9) was “inactive” in each case. For the same compound, the Potency result in the test with PC15 and with PC49 was “inactive” in each case. The Potency in the test on CP211 was 3.38 µM (active); in the test on CP256, 2.24 µM (active); in the test on Dd2 it was 3.98 µM (active); in the test on W2, 1.69 µM (active).

Turning to `CC(C)(O)C1C2OC(=O)C1[C@]1(O)C[C@H]3O[C@]34C(=O)O[C@H]2[C@]14C` (stereo partly specified) (tested in a mixture with another compound), the Potency result (in [8]; in the test with 3D7; in the test on CP211; in the test with CP247; in the test on CP256; with CP268) was “inactive” in each case. The Potency entry in the test on Dd2, with ECU, in the test with FAB9, with PC15, in the test with PC49 and in the test with W2 was “inactive” throughout.

For the compound `NC(=O)[C@H]1O[C@@H](O)[C@H](O)[C@@H](O)[C@@H]1O`, in test [3], the Potency result was “inactive”.

The values are drawn from PubChem BioAssay (NCATS).
